Measured values as given in PubChem BioAssay AID1347165 (National Center for Advancing Translational Sciences (NCATS), 2019).
In all, about 220,000 compounds went through this assay and about 5,700 (2.6%) were called active. Roughly 18% stayed inconclusive and do not appear here. What follows is part of a selection rich in actives, with near analogues and random picks from the rest. Values without a mark were called inactive. Calls come from the whole dose curve; as a rule, active = well fitted inhibition curve with a large enough effect; inconclusive = small, poorly fitted or top-dose-only effect; inactive = no such curve, though single readings can be large or run the other way.

These molecules were tested against Lysine-specific demethylase 5B (Homo sapiens) (UniProt Q9UGL1) (assay: Primary screen for KDM5B Histone Demethylases FDH-coupled qHTS). Conditions: FDH-coupled NADH fluorescence (FDH is formaldehyde dehydrogenase); series mostly up to 57.7 µM; activity change, negative = inhibition: at the top concentration.
Text: Assay Submitter (PI): Qin Yan, Ph.D. (Yale University) and Xiaodong Cheng, Ph.D. (MD Anderson) This project was funded as part of the NCI NEXT Program and Chemical Biology Consortium (CBC) The histone demethylases, KDM5A and KDM5B catalyze the demethylation of lysine 4 on histone H3 (H3K4me3/2). They are overexpressed in a variety of cancers and have been implicated in cancer cell growth, metastasis, drug resistance, and tumor growth. KDM5A is amplified and overexpressed in breast and gastric cancer; and is translocated in leukemia. While KDM5B is highly expressed in human mammary tumors and breast cancer cell lines, but not in normal adult breast tissue. Moreover, knockdown of KDM5B leads to upregulation of tumor suppressor genes, including BRCA1. The goal of this project is to employ qHTS to identify selective small molecule inhibitors of KDM5A/B demethylase activity to better understand the role of KDM5 in cancer and to develop novel therapies. We employed an FDH-coupled assay previously reported by Sakurai et al. to monitor in vitro KDM5 demethylase activity. Compounds showing dose response inhibition are re-acquired, validated, and tested for non-specific interference with the formaldehyde dehydrogenase (FDH) counterscreen. True inhibitors are validated using an AlphaLisa secondary screen, which employs an H3K4(me2-1)-specific antibody to monitor demethylation of a biotin-tagged H3K4(me3) peptide substrate. Inhibitors are profiled against KDM4A and KDM6A AlphaLisa counterscreens to determine level of demethylase specificity; and against the TruHits counterscreen to eliminate non-specific inhibitory activity on the AlphaLISA detection method. Selective inhibitors identified from the primary and secondary screening are tested in cells using immunofluorescence to monitor global H3K4 tri-methylation as a measure of KDM5A/B inhibition. Early Translation Branch (ETB) National Center for Advancing Translational Sciences (NCATS), Rockville, MD National Institute of Health (NIH), Bethesda, Maryland [1] Sakurai, M et al. A miniaturized screen for inhibitors of Jumonji histone demethylases. Mol Biosyst. 2010 Feb;6(2):357-64. doi: 10.1039/b912993f. Epub 2009 Oct 8.
Materials: 1536-well Black, solid bottom, medium binding assay plate is purchased from Greiner Bio-one. The enzymes (KDM5B) and substrate (H3K4me3/2) are provided by the principal investigators. The buffer for this assay is composed of 50mM HEPES at pH 7.5 with 0.01% Tween-20. FDH coupled Demethylase qHTS protocol: Three microliter enzyme mix (buffer + 200nM KDM5BDeltaAP final concentration) is dispensed into the assay plate using the BioRAPTR Flying Reagent Dispenser (FRD; […]). Compound (at various final concentration) and control solution is pin transferred to the assay plate using the Kalypsys 1536-pin tool apparatus. The assay plate is incubated for 10 min at room temperature followed by addition of 1uL substrate mix (buffer + 100uM ascorbic acid, 50uM ferrous ammonium sulfate, 12.5uM H3K4Me3, 25uM a-ketoglutarate, 0.25 mM NAD+, 0.25 U/mL formaldehyde dehydrogenase using the FRD yielding a total reaction volume of 4 uL. Initial fluorescence (Read1) is detected using the PerkinElmer ViewLux plate reader equipped with 340 nm excitation and 450 nm emission filters. The final fluorescence (Read2) signal is obtained after 30 min of room temperature incubation. Delta RFU is calculated (Read2 - Read1) and is used to generated dose response curves.
Note: nearly all actives have a fitted effect of over 70% in size.
Potency is the fitted concentration of half-maximal effect.
Throughout, for activity change, negative = inhibition: 0% is about no effect.

Chain of Lysine-specific demethylase 5B (Homo sapiens) (Q9UGL1 whole entry, looked up): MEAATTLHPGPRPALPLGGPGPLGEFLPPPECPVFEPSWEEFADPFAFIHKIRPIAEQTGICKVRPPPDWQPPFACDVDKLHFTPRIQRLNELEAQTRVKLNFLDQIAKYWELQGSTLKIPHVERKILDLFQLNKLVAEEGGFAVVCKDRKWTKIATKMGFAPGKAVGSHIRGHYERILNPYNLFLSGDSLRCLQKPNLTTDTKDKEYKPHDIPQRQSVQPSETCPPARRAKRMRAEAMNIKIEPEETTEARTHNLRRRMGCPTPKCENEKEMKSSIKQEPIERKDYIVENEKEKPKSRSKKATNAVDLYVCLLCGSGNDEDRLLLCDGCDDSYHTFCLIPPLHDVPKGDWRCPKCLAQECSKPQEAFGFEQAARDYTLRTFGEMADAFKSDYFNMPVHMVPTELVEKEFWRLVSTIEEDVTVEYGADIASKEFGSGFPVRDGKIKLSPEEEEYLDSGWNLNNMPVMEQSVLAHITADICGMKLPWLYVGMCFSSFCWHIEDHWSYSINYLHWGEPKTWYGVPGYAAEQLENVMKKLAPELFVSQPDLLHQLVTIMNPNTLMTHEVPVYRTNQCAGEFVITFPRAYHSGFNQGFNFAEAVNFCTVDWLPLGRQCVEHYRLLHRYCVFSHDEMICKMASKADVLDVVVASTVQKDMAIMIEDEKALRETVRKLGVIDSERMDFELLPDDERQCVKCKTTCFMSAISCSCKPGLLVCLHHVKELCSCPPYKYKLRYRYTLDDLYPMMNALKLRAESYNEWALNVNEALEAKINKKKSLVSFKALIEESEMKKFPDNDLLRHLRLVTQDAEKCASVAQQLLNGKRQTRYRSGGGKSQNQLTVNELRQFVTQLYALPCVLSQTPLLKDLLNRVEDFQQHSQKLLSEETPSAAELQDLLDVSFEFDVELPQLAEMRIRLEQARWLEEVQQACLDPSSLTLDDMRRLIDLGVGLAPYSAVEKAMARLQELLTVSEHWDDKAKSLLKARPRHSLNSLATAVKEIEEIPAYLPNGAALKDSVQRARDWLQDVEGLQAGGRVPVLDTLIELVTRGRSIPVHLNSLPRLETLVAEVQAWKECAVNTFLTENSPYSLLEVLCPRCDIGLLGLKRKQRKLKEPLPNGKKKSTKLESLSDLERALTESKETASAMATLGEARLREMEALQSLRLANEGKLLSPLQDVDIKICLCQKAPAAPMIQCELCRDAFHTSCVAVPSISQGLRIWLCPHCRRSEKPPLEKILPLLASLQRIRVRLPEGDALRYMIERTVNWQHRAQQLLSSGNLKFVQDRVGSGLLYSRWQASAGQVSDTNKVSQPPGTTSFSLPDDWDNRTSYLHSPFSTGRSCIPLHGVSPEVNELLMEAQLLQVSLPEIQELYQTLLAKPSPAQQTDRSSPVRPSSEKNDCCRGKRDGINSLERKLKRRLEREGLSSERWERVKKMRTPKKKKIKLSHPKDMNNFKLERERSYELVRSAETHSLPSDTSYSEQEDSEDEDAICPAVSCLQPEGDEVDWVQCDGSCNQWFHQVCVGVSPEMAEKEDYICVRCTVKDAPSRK

Compound | activity change, negative = inhibition | Potency
Cc1ccc(OCc2nc3ccc(F)cc3[nH]2)cc1 | 15.2% | –
CCOC(=O)N1CCC(NC(=O)CS(=O)Cc2nc(-c3ccccc3F)oc2C)CC1 (stereo unspecified) | 4.01% | –
O=C(c1cc(Cl)cc(Cl)c1)N1CCN(C(=O)c2cc(Cl)ccc2F)CC1 | 24% | –
O=C(O)Cc1ccc(NC(=O)Nc2cccc3ccccc23)cc1 | 19.1% | –
CC1(C)CC(=O)C2=C(C1)Nc1nc(N)[nH]c(=O)c1C2c1ccc2c(c1)OCO2 (stereo unspecified) | 13.2% | –
O=C(CCc1ncc(-c2ccc(F)cc2)o1)NC1CCN(Cc2ccccc2)C1 (stereo unspecified) | -1.38% | –
CC(=O)N1CCCC2(C1)CN(C)c1ccc(C(=O)NC3CC3)cc12 (stereo unspecified) | – | 25.1 µM (active)
CC1CCCN(CC(=O)Nc2oc3ccccc3c(=O)c2-c2ccc(F)cc2)C1 (stereo unspecified) | -1.49% | –
CN(C)C[C@@H]1CN(c2ncccn2)C[C@H]1NC(=O)Cc1ccccc1Cl | – | 22.4 µM (active)
O=C(NC/C(=N/NC(=O)c1cccnc1)c1ccccc1)c1ccccc1 | -10% | –
COC(=O)CC(NC(=O)c1nn(C)c(=O)c2ccccc12)c1ccccc1 (stereo unspecified) | 23.1% | –
CCNC(=O)c1noc(-c2ccc[nH]c2=O)n1 | -6640% | –
Cc1cc(C)n(CC(=O)N2CCCC3(C2)Nc2cccnc2NC3=NC2CCCC2)n1 (stereo unspecified) | – | 28.2 µM (active)
Cc1ccc(-c2nc(C3CC(=O)N(c4ccc(Cl)cc4)C3)no2)cc1C (stereo unspecified) | -7.68% | –
Cc1cnc(C(=O)N(C)Cc2ccc(Cl)s2)cn1 | 6.09% | –
CCc1ccc(CNC(=O)C2CCN(c3nn4cc(-c5ccc(F)cc5)nc4s3)CC2)cc1 | 13.6% | –
Cc1cc(S(=O)(=O)c2cc3cc(F)cc(F)c3oc2=O)ccc1F | -3.98% | –
COc1ccc2c(COC(=O)c3cc4ccccc4cc3O)cc(=O)oc2c1 | -21.8% | –
COc1ccc(C(=O)C(C)OC(=O)c2nn(C)c(=O)c3ccccc23)cc1 (stereo unspecified) | 16.9% | –
Cc1cc(C)nc(NC(=O)Nc2ccc(C)c(F)c2)c1 | 4.73% | –
CCn1cc(-c2ccccc2)cc1C(=O)NCc1ccccn1 | -13.5% | –
CC(C)(C)c1cc(NC(=O)Nc2cc(Cl)cc(Cl)c2)no1 | 6.25% | –
Cc1nn2c(c1-c1ccccc1-c1ccccc1)N(CC1CC1)CCC2 | – | 28.2 µM (active)
Cc1cc(C)cc(NC(=O)N(C)Cc2ccccc2)c1 | -9.55% | –
CC(=O)N1CCN(c2cc(-c3noc([C@@H]4CCCN4Cc4ccccc4)n3)ccn2)CC1 | – | 35.5 µM (active)
O=Cc1cc(Cl)ccc1O | 16.4% | –

Compound | activity change, negative = inhibition | Potency
CC(C)c1ccc(C(=O)OC2CCOC2=O)cc1 (stereo unspecified) | 17.3% | –
Cn1ncc(Br)c1C(=O)NC1CCCC1 | 2.23% | –
NC(=O)CN1CCC(NC(=O)c2ccc(Oc3ccc(F)cc3)cc2)CC1 | 2.21% | –
Cc1cn2nc(C(=O)NCC(C)c3ccccc3)cc2c(N2CCCC2)n1 (stereo unspecified) | -1660% | –
Cc1cn2nc(C(=O)NC3CCCC3)cc2c(N2CCSCC2)n1 | – | 28.2 µM (active)
COc1ccc(Nc2cnc3ccc(-c4ccc(OC)nc4)nn23)cc1 | -21.5% [at 86.2 µM] | –
COc1cccc(CC(=O)NCCc2noc(-c3cccnc3)n2)c1 | 12.9% | –
O=c1oc2ccccc2c(N2CCCC2)c1NS(=O)(=O)c1cccc(F)c1 | 19.2% | –
CCc1noc(-c2cccn3c(CNC(=O)c4ccncc4)nnc23)n1 | – | 28.2 µM (active)
N#Cc1nc(C2CC2)oc1N1CCN(Cc2c(F)cccc2Cl)CC1 | 12.1% | –
COc1ccc(-c2nc(CN3CCCC3c3nnc4ccccn34)co2)cc1 (stereo unspecified) | 14.3% | –
CCc1cc(=O)oc2c(C)c(OCC(=O)NCCN3CCOCC3)ccc12 | 101% | –
CSCCC(NC(=O)[C@@H](NC(=O)c1ccc(F)cc1)C(C)C)c1nnc2ccccn12 (stereo partly specified) | 1.26% | –
CNC(=O)c1cccc(-c2cnc3[nH]cc(CC(=O)NCc4cccc(F)c4)c3c2)c1 | -2.5% [at 86.2 µM] | –
O=S(=O)(c1ccc(F)cc1)N1CCn2cccc2C1c1ccccc1F (stereo unspecified) | -23.3% | –
O=C(CCSc1nc2ccccc2s1)NCc1cc(F)cc(F)c1 | -9.95% | –
Cc1ccc(C)c(-c2cc3c(=O)n(CCNC(=O)c4ccncc4)ccn3n2)c1 | -19% | –
Cc1nn(-c2nc3c(c(=O)n(CCN4CCCCC4)c(=O)n3C)n2C)c(C)c1C | 15.4% | –
CCn1c(SCC(=O)NC2=NCCS2)nnc1C(C)NC(=O)c1ccccc1F (stereo unspecified) | -16.3% | –
O=C(Nc1ccc(-n2cccn2)cc1)C1CCN(Cc2ccsc2)CC1 | 23.1% | –
O=C(c1cccc2[nH]ccc12)N1C[C@@H](CO)[C@H](c2ccccn2)C1 | – | 17.8 µM (active)
O=C(c1cnccn1)N1CC2CC(C1)[C@H]1CCCC(=O)N1C2 (stereo partly specified) | 23.3% | –
Cc1ccc(NC(=O)c2ccccc2SCC(=O)NC2CC2)c(C)c1 | -7.22% | –
N#CCCNC(=O)CSc1nc(C2CC2)nc2ccccc12 | -14.8% | –
N#CCc1ccc(OCC(O)Cn2cnc3ccc(Cl)cc3c2=O)cc1 (stereo unspecified) | 4.38% | –
